These results are taken from paper PMC12864922, “TDP-43 directly inhibits mRNA accumulation in neurites through modulation of mRNA stability”.

The full ranking holds about 9,900 sequences; the median of “r (bound/input frequency ratio)” is about 0.7, and the highest 2% start at about 6.5. This is one part of a sample in which the highest values are shown more often than they occur.

The chains are these.
B1: ENSMUSG00000043670.145|Diras1 (ssRNA)
RNA: GGGAGUUCUACAGUCCGACGAUCGCUUCGAUAUCCGCAUGCUAUCAGGGGAGGCACACUGGAACCCUGAACUUGGAGUGUGGAGUGGCUGCCUGGACACUGCCCACCUGGACACCAGCCUUCUGCUGAGAUAGAGACCUUGGCACAGUGGCACCUCGACAGCCACCCCGACUGGGGGUUUGGGGUGCUGAGGGUGGGGUGCCCAGCUGAGAGUCUAUCAGCAAAGUCCCUGUGUGCGGUGAUAGGACUAGUGGCUGCUGCCCUAGGGCUCUGACAGAAUCUGAGCCUCUUUGCUGGUCAUGUGCUCUUGCGGUCGCACUAGUGUGGAAUUCUCGGGUGUCAAGG
B2: ENSMUSG00000022095.153|Fam160b2|110:114 (ssRNA)
RNA: GGGAGUUCUACAGUCCGACGAUCGCUUCGAUAUCCGCAUGCUAGACUAUAGGAACUCAAGGUACAGAUGGGACAGGGCACCCCAACUCCAAACCCCAGAAGCCUAGUGAGGCUAGGCCGAGACACAAGCAGAUAGCUCUGGCAUUGUUCUUCCAUACUCCUCCAUGGCUGGGGCUGCUACCUCACCCGGCCUGAAUCUGUCUCAACCUGCAAGAGCACUCGGGCGGCGCCAGGCAUUACCUCACAACAGGCCUGCAGUUGUUGGCUUCCCUCCUGGGCAAGGAGGAGCAGGCCAGAGCCCCUUCUCUUGCGGUCGCACUAGUGUGGAAUUCUCGGGUGUCAAGG
B3: ENSMUSG00000042529.77|Kcnj12|96:100 (ssRNA)
RNA: GGGAGUUCUACAGUCCGACGAUCGCUUCGAUAUCCGCAUGCUAACAAACAAAAACAAACAAACAAACAAUCAAAAAAAAAACCCACCCCACAAAACACAAGAAAACAUUAACAGGUGGUUCAAUUUUUAAAAUUCCUGCACACGGGACAGUUGGAAUUCUACUCAGCGCUGCCAGGCAAGCAGCUGGACGGAGAACCCUGAGGGUUCUCAGAGGUCUGUUUUCUCCCUCACGUGGGCCAGGGCCUUAAGCGAGUUGUCAUGCUUAAGGAUGAAUCAGGCUGCUUGUGACCAUGUUAACGAUUCCUCUUGCGGUCGCACUAGUGUGGAAUUCUCGGGUGUCAAGG
B4: ENSMUSG00000090935.460|Synj2bp (ssRNA)
RNA: GGGAGUUCUACAGUCCGACGAUCGCUUCGAUAUCCGCAUGCUACACAACCAGUAAGAAAAAUAUUGCCAUCCAAAACAGAGCACAGUGCAGCAACAUAGAAGAUAAGCAGAUAACCAGCAAGUAUUGUAAGGAGUUCAGAAAAGGAAAGCCAUCGUGUAGUGGCAUCAGGGGAGAAUGGAAAGGAAAGUCUAGAACAGUCCAGUGAUACUUUACCUCUGGGAAAACUCUUGAUACAGGGAGACAUUUGCUUUAAACAAUCUUCACAUAACUAAGCCAUUCAGUACUUUUUGAAACUGACUUAGCUCUUGCGGUCGCACUAGUGUGGAAUUCUCGGGUGUCAAGG
B5: ENSMUSG00000061578.947|Ksr2 (ssRNA)
RNA: GGGAGUUCUACAGUCCGACGAUCGCUUCGAUAUCCGCAUGCUAAAGACUGCAUGUUAACGCUCCUGCCACUGUUGCCCCUUCCUUUACCCUUGGCAGACAUUGCUAAUCAAUCUCAGCACAGUUUCCAACCACAGUCAUAGAACAUUUGCCACAAAGGCCCUGGAUGUGACUAUAUGUGCUGAGAAGGGAAGGUAGUUUUCCCCCAGAAAGUCCCUUCUAAUAAACAUUGAUGACUUUAGAAUCCAUGACUCAGAAUUUUCCAGAGACCCAAUCCCUCGGGGUCCACUUAGUGAUGGGACCAUCUCUUGCGGUCGCACUAGUGUGGAAUUCUCGGGUGUCAAGG
B6: ENSMUSG00000090935.28|Synj2bp|72:76;256:260 (ssRNA)
RNA: GGGAGUUCUACAGUCCGACGAUCGCUUCGAUAUCCGCAUGCUAGUAAAUGGCCAAGAUCUGAAGAACCUGCUGCACCAAGAUGCUGUAGACCUCUUCCGUAAUGCGGGAUGUGCACACACCCUGAGAGUACAGCACAGGUUACCAGUGCAGAAUGGACCUAUAGUACAUCGAGGUGAAGGAGAGCCAAGUGGAGUUCCUGUAGCUAUGGUGCUGCUACCAGUGUUUGCCCUCACCAUGGUAGCAGUUUGGGCCUUCGUGAGAUACCGAAAGCAGCUUUGAAAUGCUUGCUGUCUUCCACACACCUCUUGCGGUCGCACUAGUGUGGAAUUCUCGGGUGUCAAGG
B7: ENSMUSG00000042529.254|Kcnj12 (ssRNA)
RNA: GGGAGUUCUACAGUCCGACGAUCGCUUCGAUAUCCGCAUGCUAUUCCCCUAGGACCCGCUGCAGAGGCAUGGGCUCCUCUGUGGUCCUGGCCAGACCUCUGCCCCCAAAUCUCACUGACUGUUCUAGCCUUGGCCUUGGGGCCUAAGGGUGCAUUCAGCCUGGGUGUGCUUACCUGCCACUCACCUCUCUAUCUAGUUGUCGAGUCUAGGGAAGGGCAGAGGGUGGGUCCUGGCCACUGGGUGCCACUGUGGGAGCCGGGGCACCUGUCAUUCUUUCUGAGUAGGUGGGCCUGUAUCCAGAGCCUCUUGCGGUCGCACUAGUGUGGAAUUCUCGGGUGUCAAGG
B8: ENSMUSG00000061578.312|Ksr2 (ssRNA)
RNA: GGGAGUUCUACAGUCCGACGAUCGCUUCGAUAUCCGCAUGCUACCAGGGAGGGCUGAAGCUCUGGGACCCUGAAGUGUCCCCCGGGAACUGGGACUCACUCAUCUUCUCCUGUUUGUAGCUCAAUGACCCAGUGGGUCACAGUUCUAGGCGCUCCAAGGAAGCCAGGGGAGGGGGACUCCUCAGGAAGGAGUGACCAGUCACCUGCCUCCCAGGGUUCUGCCUUGCCCUUAAGCUAGGGUCCUUCAAGCAUCCACAGACUUAGAGUGUGGUGGUAACAUGCUUGUAAUCCUGGCACUCUGGAGCUCUUGCGGUCGCACUAGUGUGGAAUUCUCGGGUGUCAAGG
B9: ENSMUSG00000029636.114|Wasf3 (ssRNA)
RNA: GGGAGUUCUACAGUCCGACGAUCGCUUCGAUAUCCGCAUGCUAGCGGCCAUUUUUAUGAGGGGAGCCCUGUGGGUACUCAUGUGGAAAGUGCCCACUGACUUUGGCAGAUGGAGUUCACUUUCAUGGCUAGCCCUGAUAGCGUUGGGCACCAGUUAGCCAGGCCAUGUUCAAGCUGCCUAGAGUCUGCAGAGCUUGCAUGGCAGAGCGGCCGCAUCUGGUUCCCUCCUACUCCACCCAGUGGAAAAGAGACCUCCACGUUUUAUUUUCUGGGAUCCCUGCUCCUCUGUUCACCAGGGAGUGAGCUCUUGCGGUCGCACUAGUGUGGAAUUCUCGGGUGUCAAGG

Sequence of TDP-43 (Q13148 whole entry): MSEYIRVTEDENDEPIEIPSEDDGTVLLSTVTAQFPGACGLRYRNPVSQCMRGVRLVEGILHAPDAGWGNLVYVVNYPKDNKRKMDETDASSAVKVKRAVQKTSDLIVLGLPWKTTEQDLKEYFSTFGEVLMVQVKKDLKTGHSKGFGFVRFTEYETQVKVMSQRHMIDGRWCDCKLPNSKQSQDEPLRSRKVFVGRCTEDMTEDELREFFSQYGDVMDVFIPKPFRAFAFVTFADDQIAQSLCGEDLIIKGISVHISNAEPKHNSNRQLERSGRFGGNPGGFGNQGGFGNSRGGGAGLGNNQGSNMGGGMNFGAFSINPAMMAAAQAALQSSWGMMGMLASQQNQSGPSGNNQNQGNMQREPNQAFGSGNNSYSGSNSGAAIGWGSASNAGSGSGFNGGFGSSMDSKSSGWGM

This test addresses TDP-43 (Homo sapiens, UniProt Q13148 1-414). The experiment in a line: RNA Bind-n-Seq with designed 260-mer pool; 25 mM Tris-HCl, 150 mM KCl, 3 mM MgCl2, BSA (printed 500 mg/mL), 20 units/mL SUPERase IN; pH not stated; 500 nM RNA pool, 1 h, 4 C; TDP-43 5, 50, 500 nM; high values mean tight binding. The following applies: protein: recombinant; tags: SBP (GST cleaved off with PreScission; pGEX-GST-SBP). An outline of the steps:
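Recombinant SBP-tagged TDP-43 at 5, 50 or 500 nM was captured on streptavidin beads, then incubated 1 h at 4 °C with 500 nM of an in vitro-transcribed 260-nt 3′ UTR oligo pool in 25 mM Tris-HCl, 150 mM KCl, 3 mM MgCl2, BSA and SUPERase IN. Bound RNA was washed, eluted with biotin, reverse transcribed, PCR-amplified and sequenced. Binding is R, each oligo's mapped-read-normalized abundance in the bound sample divided by its abundance in input. Duplicates used two independent protein batches.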
With B1, the binding signal is 0.713 R (bound/input frequency ratio).

Take B2: the binding signal was 1.53 R (bound/input frequency ratio). On to B3, for which the binding signal is 1.63 R (bound/input frequency ratio).

With B4, the binding signal is 0.396 R (bound/input frequency ratio). In the case of B5 it was 0.693 R (bound/input frequency ratio). With B6, the binding signal is 1.49 R (bound/input frequency ratio). Then B7, with 0.966 R (bound/input frequency ratio). As for B8, the binding signal is 0.535 R (bound/input frequency ratio).

Turning to B9, the binding signal was 0.753 R (bound/input frequency ratio).
